# Results from PMC7862700, “An all-to-all approach to the identification of sequence-specific readers for epigenetic DNA modifications on cytosine”.
# How the values were obtained:
# Assay in all cases: DAPPL (digital affinity profiling via proximity ligation, sequencing); 10 mM Tris-HCl pH 7.5, 50 mM NaCl, 1 mM DTT, 4% glycerol, room temperature, 30 min; GST-TFs on glutathione beads, 16-mer random dsDNA library, 0.1% formaldehyde crosslink after washing; high values mean tight binding
# SPIB = SPIB (Homo sapiens, UniProt Q01892 1-262); settings: protein: recombinant; tags: N-terminal GST; dsDNA, one strand shown
# Method in brief: (§1)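 Yeast served to express human transcription factors as GST fusions, which were then captured on glutathione beads and labelled with DNA barcodes. Pooled with a tag-only sample, they were incubated with 200 nmole of a 16-mer random double-stranded DNA library for 30 min at room temperature in Tris/NaCl/DTT/glycerol buffer, washed, crosslinked with 0.1% formaldehyde, ligated by proximity, amplified by PCR and sequenced. Dividing each hexamer's read frequency for a factor by its frequency for the tag-only sample gives the binding signal.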
# ELK3 = molecular target: T1, ELK3 (Homo sapiens, UniProt P41970 1-407); settings: protein: recombinant; tags: N-terminal GST; dsDNA, one strand shown
# T1 sequence: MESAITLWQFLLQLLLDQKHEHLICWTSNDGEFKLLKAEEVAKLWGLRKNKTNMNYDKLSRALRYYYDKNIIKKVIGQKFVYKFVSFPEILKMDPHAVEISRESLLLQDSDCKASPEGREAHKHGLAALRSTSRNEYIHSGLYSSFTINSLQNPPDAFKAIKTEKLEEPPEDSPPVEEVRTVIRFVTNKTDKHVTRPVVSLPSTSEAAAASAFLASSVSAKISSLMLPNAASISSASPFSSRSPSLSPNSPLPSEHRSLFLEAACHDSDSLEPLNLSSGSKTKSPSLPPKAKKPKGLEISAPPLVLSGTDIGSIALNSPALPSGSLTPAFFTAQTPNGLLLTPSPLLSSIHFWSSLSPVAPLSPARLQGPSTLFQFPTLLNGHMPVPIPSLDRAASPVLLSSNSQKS
# Method in brief: as §1
# HSF1 = HSF1 (Homo sapiens, UniProt Q00613 1-529); settings: protein: recombinant; tags: N-terminal GST; chain copies: 3; dsDNA, one strand shown
# Method in brief: as §1
# ELK4 = molecular target: T2, ELK4 (Homo sapiens, UniProt P28324-2 1-405); settings: protein: recombinant; tags: N-terminal GST; dsDNA, one strand shown
# T2 sequence: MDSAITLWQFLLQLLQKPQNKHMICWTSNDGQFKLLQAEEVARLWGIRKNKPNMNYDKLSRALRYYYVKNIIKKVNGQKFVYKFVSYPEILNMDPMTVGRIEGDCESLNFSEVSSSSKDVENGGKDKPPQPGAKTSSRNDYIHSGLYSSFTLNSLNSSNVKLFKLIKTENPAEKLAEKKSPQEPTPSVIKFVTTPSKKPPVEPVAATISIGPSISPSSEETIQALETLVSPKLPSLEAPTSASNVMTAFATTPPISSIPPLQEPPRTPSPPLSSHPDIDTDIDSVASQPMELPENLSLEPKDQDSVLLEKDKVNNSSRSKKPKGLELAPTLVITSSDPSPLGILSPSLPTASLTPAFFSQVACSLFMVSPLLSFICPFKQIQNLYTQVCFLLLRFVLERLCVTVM
# Method in brief: as §1
# ETV2 = molecular target: T3, ETV2 (Homo sapiens, UniProt O00321 1-342); settings: protein: recombinant; tags: N-terminal GST; dsDNA, one strand shown
# T3 sequence: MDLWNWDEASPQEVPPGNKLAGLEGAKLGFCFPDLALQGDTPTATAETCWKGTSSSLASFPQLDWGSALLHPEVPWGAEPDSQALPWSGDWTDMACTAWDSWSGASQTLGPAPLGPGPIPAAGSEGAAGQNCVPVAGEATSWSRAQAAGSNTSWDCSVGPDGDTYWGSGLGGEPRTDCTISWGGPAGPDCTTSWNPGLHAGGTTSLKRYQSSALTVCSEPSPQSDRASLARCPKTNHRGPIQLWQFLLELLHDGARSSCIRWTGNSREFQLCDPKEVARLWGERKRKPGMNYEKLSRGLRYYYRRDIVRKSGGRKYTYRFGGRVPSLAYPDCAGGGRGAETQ
# Method in brief: as §1
# ETV3L = molecular target: T4, ETV3L (Homo sapiens, UniProt Q6ZN32 1-361); settings: protein: recombinant; tags: N-terminal GST; dsDNA, one strand shown
# T4 sequence: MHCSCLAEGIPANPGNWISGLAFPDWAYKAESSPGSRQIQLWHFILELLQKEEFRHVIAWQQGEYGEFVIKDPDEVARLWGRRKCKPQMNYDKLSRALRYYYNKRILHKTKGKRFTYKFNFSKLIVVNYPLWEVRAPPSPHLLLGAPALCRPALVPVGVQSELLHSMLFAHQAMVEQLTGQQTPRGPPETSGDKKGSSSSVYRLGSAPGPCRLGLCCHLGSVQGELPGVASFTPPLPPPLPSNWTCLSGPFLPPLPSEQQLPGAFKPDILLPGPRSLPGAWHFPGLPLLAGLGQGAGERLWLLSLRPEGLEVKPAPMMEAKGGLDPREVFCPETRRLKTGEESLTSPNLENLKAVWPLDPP
# Method in brief: as §1
# ETS2 = molecular target: T5, ETS2 (Homo sapiens, UniProt P15036 1-469); settings: protein: recombinant; tags: N-terminal GST; dsDNA, one strand shown
# T5 sequence: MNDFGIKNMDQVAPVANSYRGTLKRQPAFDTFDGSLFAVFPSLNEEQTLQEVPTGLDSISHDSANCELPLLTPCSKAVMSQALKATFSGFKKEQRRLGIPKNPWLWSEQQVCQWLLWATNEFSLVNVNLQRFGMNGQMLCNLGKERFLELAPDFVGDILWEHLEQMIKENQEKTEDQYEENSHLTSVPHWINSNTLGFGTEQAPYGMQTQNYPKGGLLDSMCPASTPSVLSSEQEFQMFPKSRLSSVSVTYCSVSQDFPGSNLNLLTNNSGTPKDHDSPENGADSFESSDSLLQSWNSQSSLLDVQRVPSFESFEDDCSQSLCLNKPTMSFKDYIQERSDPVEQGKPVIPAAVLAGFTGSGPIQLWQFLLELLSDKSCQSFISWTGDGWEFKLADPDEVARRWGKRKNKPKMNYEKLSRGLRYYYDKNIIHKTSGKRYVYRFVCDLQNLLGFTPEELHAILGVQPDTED
# Method in brief: as §1
# ELK1 = molecular target: T6, ELK1 (Homo sapiens, UniProt P19419 1-428); settings: protein: recombinant; tags: N-terminal GST; dsDNA, one strand shown
# T6 sequence: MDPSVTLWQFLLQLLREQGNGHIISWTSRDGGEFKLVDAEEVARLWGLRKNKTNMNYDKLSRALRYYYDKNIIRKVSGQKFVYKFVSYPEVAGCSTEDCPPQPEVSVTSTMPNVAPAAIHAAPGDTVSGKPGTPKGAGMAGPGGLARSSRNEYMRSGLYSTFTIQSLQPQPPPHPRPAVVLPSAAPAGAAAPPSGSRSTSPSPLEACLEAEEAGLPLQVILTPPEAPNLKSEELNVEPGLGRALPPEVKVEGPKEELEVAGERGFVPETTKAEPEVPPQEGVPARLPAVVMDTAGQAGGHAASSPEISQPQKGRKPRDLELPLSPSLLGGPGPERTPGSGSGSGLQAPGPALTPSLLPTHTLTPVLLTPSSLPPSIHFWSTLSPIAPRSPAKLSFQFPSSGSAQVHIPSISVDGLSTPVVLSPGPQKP
# Method in brief: as §1
# GABPA = molecular target: T7, GABPA (Homo sapiens, UniProt Q06546 1-454); settings: protein: recombinant; tags: N-terminal GST; dsDNA, one strand shown
# T7 sequence: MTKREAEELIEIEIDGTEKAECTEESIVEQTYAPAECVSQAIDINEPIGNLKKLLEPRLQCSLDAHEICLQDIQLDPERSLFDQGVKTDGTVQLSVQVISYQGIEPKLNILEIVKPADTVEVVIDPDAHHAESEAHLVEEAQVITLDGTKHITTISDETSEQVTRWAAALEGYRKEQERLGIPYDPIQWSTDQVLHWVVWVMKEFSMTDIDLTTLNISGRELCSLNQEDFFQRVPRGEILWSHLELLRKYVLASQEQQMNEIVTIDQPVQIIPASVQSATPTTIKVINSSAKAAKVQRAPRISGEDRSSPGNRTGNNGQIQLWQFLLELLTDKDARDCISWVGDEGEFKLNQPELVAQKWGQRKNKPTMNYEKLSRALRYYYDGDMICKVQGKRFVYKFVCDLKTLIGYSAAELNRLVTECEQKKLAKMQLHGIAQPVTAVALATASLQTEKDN
# Method in brief: as §1
# ERG = molecular target: T8, ERG (Homo sapiens, UniProt P11308 1-479); settings: protein: recombinant; tags: N-terminal GST; dsDNA, one strand shown
# T8 sequence: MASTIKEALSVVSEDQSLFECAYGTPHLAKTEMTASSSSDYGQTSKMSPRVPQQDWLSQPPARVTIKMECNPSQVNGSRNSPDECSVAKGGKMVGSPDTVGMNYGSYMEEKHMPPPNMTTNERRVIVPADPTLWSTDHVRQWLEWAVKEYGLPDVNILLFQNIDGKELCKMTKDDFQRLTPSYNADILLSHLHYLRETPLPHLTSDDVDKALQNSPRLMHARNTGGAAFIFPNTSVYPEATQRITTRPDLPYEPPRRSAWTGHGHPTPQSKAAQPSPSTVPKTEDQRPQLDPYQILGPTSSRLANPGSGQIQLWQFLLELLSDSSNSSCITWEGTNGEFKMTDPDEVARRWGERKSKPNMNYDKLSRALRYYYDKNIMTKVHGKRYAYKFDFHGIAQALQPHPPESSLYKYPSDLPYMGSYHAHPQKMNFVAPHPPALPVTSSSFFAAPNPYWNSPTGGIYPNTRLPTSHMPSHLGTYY
# Method in brief: as §1
# EHF = molecular target: T9, EHF (Homo sapiens, UniProt Q9NZC4 1-300); settings: protein: recombinant; tags: N-terminal GST; dsDNA, one strand shown
# T9 sequence: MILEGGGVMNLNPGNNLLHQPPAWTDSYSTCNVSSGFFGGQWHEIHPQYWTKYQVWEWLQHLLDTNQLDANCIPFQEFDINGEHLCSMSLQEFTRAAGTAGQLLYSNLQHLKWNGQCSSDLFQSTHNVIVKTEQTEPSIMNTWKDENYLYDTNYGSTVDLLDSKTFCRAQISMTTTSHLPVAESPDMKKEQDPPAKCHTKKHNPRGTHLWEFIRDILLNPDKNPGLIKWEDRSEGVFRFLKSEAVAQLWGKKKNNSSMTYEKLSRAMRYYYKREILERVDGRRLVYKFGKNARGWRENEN
# Method in brief: as §1
# ELF4 = ELF4 (Homo sapiens, UniProt Q99607 1-663); settings: protein: recombinant; tags: N-terminal GST; dsDNA, one strand shown
# Method in brief: as §1
# CRX = CRX (Homo sapiens, UniProt O43186 1-299); settings: protein: recombinant; tags: N-terminal GST; dsDNA, one strand shown
# Method in brief: as §1
# ETV7 = molecular target: T10, ETV7 (Homo sapiens, UniProt Q9Y603 1-341); settings: protein: recombinant; tags: N-terminal GST; dsDNA, one strand shown
# T10 sequence: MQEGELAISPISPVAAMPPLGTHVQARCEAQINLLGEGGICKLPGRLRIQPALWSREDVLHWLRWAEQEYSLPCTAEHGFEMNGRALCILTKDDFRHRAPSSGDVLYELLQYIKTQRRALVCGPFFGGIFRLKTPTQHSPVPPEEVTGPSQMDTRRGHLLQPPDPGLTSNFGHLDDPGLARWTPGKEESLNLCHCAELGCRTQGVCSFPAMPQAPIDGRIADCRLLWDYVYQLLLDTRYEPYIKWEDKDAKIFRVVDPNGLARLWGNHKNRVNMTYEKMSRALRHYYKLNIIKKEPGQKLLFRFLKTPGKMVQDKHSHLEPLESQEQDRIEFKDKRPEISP
# Method in brief: as §1
# Sequence of HSF1 (Q00613 whole entry): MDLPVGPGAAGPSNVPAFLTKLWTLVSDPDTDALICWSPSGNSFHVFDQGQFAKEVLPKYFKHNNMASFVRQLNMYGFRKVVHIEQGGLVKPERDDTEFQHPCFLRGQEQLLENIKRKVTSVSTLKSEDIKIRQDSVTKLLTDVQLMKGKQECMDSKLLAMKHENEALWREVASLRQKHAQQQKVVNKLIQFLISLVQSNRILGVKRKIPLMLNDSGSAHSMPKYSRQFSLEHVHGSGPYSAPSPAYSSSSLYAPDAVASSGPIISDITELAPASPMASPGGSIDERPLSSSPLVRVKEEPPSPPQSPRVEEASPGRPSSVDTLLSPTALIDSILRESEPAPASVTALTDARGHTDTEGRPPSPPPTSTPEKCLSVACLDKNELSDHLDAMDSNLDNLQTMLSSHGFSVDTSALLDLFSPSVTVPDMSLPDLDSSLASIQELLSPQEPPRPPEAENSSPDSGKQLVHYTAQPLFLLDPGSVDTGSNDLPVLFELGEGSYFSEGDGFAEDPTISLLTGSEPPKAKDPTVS
# Sequence of SPIB (Q01892 whole entry, the tested form may be a part): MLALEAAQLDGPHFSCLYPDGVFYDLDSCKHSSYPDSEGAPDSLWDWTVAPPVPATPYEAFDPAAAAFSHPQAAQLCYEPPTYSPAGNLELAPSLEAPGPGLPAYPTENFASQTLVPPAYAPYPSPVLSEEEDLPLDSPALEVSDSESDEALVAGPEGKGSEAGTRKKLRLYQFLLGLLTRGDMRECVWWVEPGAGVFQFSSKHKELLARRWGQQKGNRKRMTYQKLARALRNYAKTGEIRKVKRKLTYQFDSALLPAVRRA
# Sequence of ELF4 (Q99607 whole entry): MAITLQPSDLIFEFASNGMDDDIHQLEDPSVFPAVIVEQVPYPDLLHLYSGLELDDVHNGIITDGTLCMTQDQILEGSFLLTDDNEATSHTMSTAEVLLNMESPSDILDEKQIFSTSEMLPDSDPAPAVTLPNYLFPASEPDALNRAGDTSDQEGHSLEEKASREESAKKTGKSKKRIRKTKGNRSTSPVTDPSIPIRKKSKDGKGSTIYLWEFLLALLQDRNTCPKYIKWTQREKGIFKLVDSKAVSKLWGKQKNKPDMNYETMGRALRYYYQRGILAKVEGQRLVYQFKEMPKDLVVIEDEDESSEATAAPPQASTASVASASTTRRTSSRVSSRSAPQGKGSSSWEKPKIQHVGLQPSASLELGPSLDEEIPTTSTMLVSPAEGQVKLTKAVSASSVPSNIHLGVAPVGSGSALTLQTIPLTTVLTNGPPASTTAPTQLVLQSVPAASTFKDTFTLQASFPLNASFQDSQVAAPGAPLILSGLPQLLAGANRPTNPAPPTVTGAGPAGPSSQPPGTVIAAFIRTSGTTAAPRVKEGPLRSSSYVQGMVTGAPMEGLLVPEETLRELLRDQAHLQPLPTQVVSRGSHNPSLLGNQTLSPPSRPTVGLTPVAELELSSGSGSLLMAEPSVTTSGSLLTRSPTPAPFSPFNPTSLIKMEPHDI
# Sequence of CRX (O43186 whole entry): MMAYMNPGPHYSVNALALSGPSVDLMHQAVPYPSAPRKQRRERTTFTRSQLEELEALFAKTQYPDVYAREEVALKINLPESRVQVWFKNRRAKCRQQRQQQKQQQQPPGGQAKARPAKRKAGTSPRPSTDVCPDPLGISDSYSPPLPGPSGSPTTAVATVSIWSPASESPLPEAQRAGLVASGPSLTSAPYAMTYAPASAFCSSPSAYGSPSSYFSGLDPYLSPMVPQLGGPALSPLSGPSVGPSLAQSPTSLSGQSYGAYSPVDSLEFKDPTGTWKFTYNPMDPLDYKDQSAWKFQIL
Sequence,binding signal (SPIB),binding signal (ELK3),binding signal (HSF1),binding signal (ELK4),binding signal (ETV2),binding signal (ETV3L),binding signal (ETS2),binding signal (ELK1),binding signal (GABPA),binding signal (ERG),binding signal (EHF),binding signal (ELF4),binding signal (CRX),binding signal (ETV7)
GCCTGG,"1.04 fold enrichment (6-mer frequency, TF over GST control)","1.01 fold enrichment (6-mer frequency, TF over GST control)","1.05 fold enrichment (6-mer frequency, TF over GST control)","1.08 fold enrichment (6-mer frequency, TF over GST control)","1.19 fold enrichment (6-mer frequency, TF over GST control)","1 fold enrichment (6-mer frequency, TF over GST control)","1.02 fold enrichment (6-mer frequency, TF over GST control)",,,,,,,
TCGGCT,,,"1.15 fold enrichment (6-mer frequency, TF over GST control)",,,,,"1.02 fold enrichment (6-mer frequency, TF over GST control)","1.03 fold enrichment (6-mer frequency, TF over GST control)","1.09 fold enrichment (6-mer frequency, TF over GST control)","1.02 fold enrichment (6-mer frequency, TF over GST control)","1.1 fold enrichment (6-mer frequency, TF over GST control)","1.34 fold enrichment (6-mer frequency, TF over GST control)","1.05 fold enrichment (6-mer frequency, TF over GST control)"
